Most compounds without a hit are left out; they make up all but 3.5% or so of the library.
Anthrax LF prot – blocks Bacillus anthracis lethal factor protease; P15917; multiplex microsphere protease cleavage assay, LF; inhibition, % at 10 µM; 0.12% of 360,000 active; AID 588501; also: plate controls were buffer without enzyme for full effect and enzyme alone for no effect
BoNT-F LC inh – inhibitors of Botulinum neurotoxin F light chain protease; 0.22% of 360,000 active; Multiplex microsphere protease cleavage assay, flow cytometry; inhibition, % at 10 µM; AID 588497; in the data active = inhibition above about 35%, passing the limit was not always enough; inconclusive = no clear call, values can overlap the other calls; also: plate controls were buffer without enzyme for full effect and enzyme alone for no effect
Bead autofluor – counter-screen for toxin protease inhibitors: compound fluorescence; compound autofluorescence counterscreen, microsphere flow cytometry; hits give high values; 3.1% of 360,000 active; fluorescence intensity (test concentration not listed); in the data active = fluorescence intensity above about 16000; inconclusive = no clear call, values can overlap the other calls
BoNT-A LC inh2 – inhibitors of Botulinum neurotoxin A light chain protease; AID 588499; 0.17% of 360,000 active; inhibition, % at 10 µM; multiplex microsphere protease substrate cleavage, flow cytometry; also: plate controls were buffer without enzyme for full effect and enzyme alone for no effect
* marks the source's active call; other numbers are inactive results; ? = inconclusive. Rule as the data show it, unless noted: active = inhibition above about 30%; inconclusive = no clear call, values can overlap the other calls; inactive = below that.

SMILES	Anthrax LF prot	BoNT-F LC inh	Bead autofluor	BoNT-A LC inh2
COC(=O)c1cc(NC(=O)Nc2cc(OC)ccc2OC)cc(C(=O)OC)c1	-1.5	-2.0	23932*	-0.3
CC(C)CN1C(=O)NC(NC(=O)c2cccs2)(C(F)(F)F)C1=O (centres undefined)	0.6	0.0	21985*	?
O=C(Nc1ccc2c(c1)oc1ccccc12)c1ccncc1	-2.8	-3.5	16791*	-1.0
O=C(c1cccs1)N(CC1CCCO1)c1nc(-c2ccccc2)cs1 (centres undefined)	-0.2	-2.5	23325*	-0.6
Cc1ccc(NC(=O)C2CCCN(c3ncccn3)C2)cc1C (centres undefined)	-0.6	2.7	3288	-0.2
Cc1cc2n(n1)SC(Nc1ccc(F)c(Cl)c1)N2 (centres undefined)	0.6	-3.8	20632*	?
Cc1cc(C(F)(F)F)nn1CCCNC(=O)c1cnccn1	-2.3	-0.4	23254*	?
CCCC(=O)CN1C(=O)C2(OCCO2)c2ccccc21	-2.8	0.7	22726*	-1.0
CCn1ncc(C2=NOC(C(=O)NCc3ccc(OC)cc3)C2)c1C (centres undefined)	-0.2	9.0	9292	1.3
CCC(=NCCCN(CC)CC)c1c(O)n(-c2ccccc2)c(=O)[nH]c1=O	0.7	-2.9	24318*	-2.0
COc1ccccc1N1CCN(C(=O)CC(NC(=O)c2ccccc2Cl)c2ccccc2)CC1 (centres undefined)	-3.1	-2.0	5229	0.0
c1cc2c(cc1C1=Nn3c(nnc3C3CCCCC3)SC1)OCO2	0.8	2.7	9925	-0.9
CC(C)CNC(=S)NNC(=O)c1ccc2c(c1)OCO2	-7.4	-5.5	17145*	-5.2
CCCCC(=O)Nc1ncc(Br)s1	0.1	5.7	21554*	6.9
CC(C)(C)C1CCC2(CC1)C(C#N)=C(SCC(=O)NC1CCCCC1)NC(=O)C2C#N (centres undefined)	-1.6	0.1	7931	-0.6
Cc1c(C(=O)Nc2ccccc2-c2ccccc2)cccc1[N+](=O)[O-]	-10.5	3.4	20236*	4.5
COc1ccc(C=O)c(OCc2cn(CC(=O)c3ccc(O)cc3)nn2)c1	3.2	-4.2	3659	-0.3
CCC(Sc1nc(C)cc(=O)[nH]1)C(=O)Nc1nc2c(s1)CCCC2 (centres undefined)	-7.4	-2.9	22164*	?
COCCSc1nnc(NC(=O)C2CCCCC2)s1	-1.5	-2.2	17088*	-1.2
Cc1cc(/C=N/n2cnnc2)c(C)n1-c1ccc(OCc2ccccc2F)cc1	-6.8	-18.3	11396	-2.4
Cc1ccc(OC(=O)c2ccc(N3CCOCC3)c([N+](=O)[O-])c2)cc1	-4.9	2.6	19491*	2.6
CN1C(=O)CC(N2CCC(c3nc4ccccc4s3)CC2)C1=O (centres undefined)	1.4	-8.4	4687	0.9
CCOC(=O)COc1ccc(C(=O)NC2CCCCC2)cc1	2.2	5.3	20056*	?
CCCCn1c(SCC(N)=O)nc2c(sc3ccccc32)c1=O	1.0	-6.8	4154	0.4
Nc1nnc(SCc2ccc(F)cc2Cl)s1	1.9	6.6	21708*	6.7
SMILES	Anthrax LF prot	BoNT-F LC inh	Bead autofluor	BoNT-A LC inh2
Cc1nnc(SCc2ccc3c(c2)OCO3)s1	-8.0	3.2	21079*	2.8
COc1ccccc1N1CCN(C(=O)c2cc(-c3ccc(Cl)cc3)on2)CC1	-2.7	-4.6	24151*	-2.9
Cc1ccc(S(=O)(=O)Nc2cc(-c3nn(C)c(=O)c4ccccc34)ccc2N2CCOCC2)cc1	-3.8	4.1	22492*	?
CNC(=S)N1CCc2sccc2C1C (centres undefined)	-0.7	0.3	6227	0.0
O=C(COc1ccc(Cl)cc1Cl)NNC(=S)Nc1ccc(F)cc1	-1.9	0.4	16581*	0.1
COc1ccccc1OCC(O)Cn1c(=N)n(Cc2ccccc2)c2ccccc21 (centres undefined)	-2.3	-1.3	24188*	-0.6
Cc1ccc(-c2cc(C)nc3nc(N)nn23)cc1	0.8	2.6	16426*	0.0
COC(=O)C1CCN(C2CN(Cc3ccc(F)cc3)S(=O)(=O)C2)CC1 (centres undefined)	-1.9	5.6	5357	-0.6
COc1ccc(C2C(C(C)=O)=C(O)C(=O)N2c2cccnc2)c(OC)c1 (centres undefined)	-4.3	-2.1	16553*	-0.7
CCN(CC)C(=O)c1ccc2c(=O)n(CCOC)c(=S)[nH]c2c1	-5.2	3.3	20993*	?
COc1ccc(OC)c(CN2CCN(C(=O)c3cccc(S(=O)(=O)Nc4ccc(C)cc4)c3)CC2)c1	1.2	-6.1	4611	0.3
O=S(=O)(c1cccc(Cl)c1)N1CCCC1	-1.0	-1.7	24145*	-1.3
COc1ccccc1CCC(=O)N(C)C1CCCN(Cc2ccccc2F)C1 (centres undefined)	3.5	?	3571	-0.8
CSc1nnc(-c2cccn(Cc3ccccc3)c2=O)o1	11.4	1.0	3506	0.6
Cc1ccccc1N1C(=O)C2ON(c3ccccc3)C(c3cccnc3)C2C1=O (centres undefined)	0.8	-4.7	5262	0.2
CN(Cc1ccccc1)C(=O)c1ncn2c1c(=O)[nH]c1cccnc12	-1.2	-4.8	3003	-0.1
CCN1C(=O)[C@H]2[C@@H](c3ccc(C)cc3)N[C@]3(CCCN(Cc4ccc(OC)cc4)C3=O)[C@H]2C1=O	-5.3	-8.8	3706	-0.6
C=CCN1/C(=C(\C#N)C2=NS(=O)(=O)c3ccccc32)N(C)c2ccccc21	-1.8	1.7	16828*	-0.9
CC(=O)Oc1ccc2nc(-c3ccc(Br)o3)oc(=O)c2c1	-0.6	?	3834	-1.8
Cc1nc2ncnn2c(C)c1CCC(=O)NCc1ccccc1	-1.1	-5.1	20501*	-2.3
COc1ccccc1CNC(=O)COC(=O)/C=C/c1ccc2ccccc2n1	1.1	6.2	3405	0.9
CCc1nc2cc(Cl)c(Cl)cc2[nH]1	-0.8	1.3	23720*	?
CCN(CC(=O)Nc1ccccc1C(F)(F)F)C(=O)c1ccccc1Cc1ccccc1	-2.7	13.5	4093	2.9
COc1ncnc2sc(-c3ccccc3)cc12	-6.6	-30.2	8513	-3.9
COc1cc(NC(=O)NS(=O)(=O)c2ccc(C)cc2)cc(OC)c1	-6.4	-7.1	20395*	?
SMILES	Anthrax LF prot	BoNT-F LC inh	Bead autofluor	BoNT-A LC inh2
Cc1cccc(NS(=O)(=O)Cc2ccccc2)n1	-5.6	?	4718	0.2
CCc1nc2c(OCc3c(C)noc3C)cccn2c1N(C=O)Cc1ccc(OC)cc1	-3.4	-1.3	3598	0.0
CCOC(=O)N(C)c1c(CC)nc2c(OCc3ccc(F)cc3)cccn12	-2.4	4.0	3677	-0.1
Cc1ccc(NC(=O)CCC(=O)NN=Cc2ccc(C)o2)c(C)c1	-2.8	-0.8	3487	-0.2
CCCCN1CC(C)(C)Oc2cccc(F)c2S1(=O)=O	1.1	-4.3	3411	-0.1
COc1ccc(OC)c(C(=O)c2nc3c(n2O)CCCCC3)c1	-2.0	-5.6	23230*	-1.8

Assay outcomes: PubChem BioAssay, NMMLSC
